Consider 96 molecules from PubChem BioAssay AID1220 (Sanford-Burnham Center for Chemical Genomics, 2008).

The campaign covered roughly 190,000 compounds. About 1,300 (0.68%) were called active. Many of the other results were omitted from the sample, so actives are more common in it than they were. Values without a mark were called inactive. Cut-off read from the data, not from the text of the source: active = inhibition above about 50%; inactive = the rest.

The target in the experiment is Mannose-6-phosphate isomerase (Homo sapiens) (UniProt P34949). As to the kind of experiment: human PMI inhibitors, high substrate, primary screen, biochemical, fluorescence intensity, high mannose 6-phosphate (AID 1220). To be noted: recombinant PMI enzyme, coupled fluorescence intensity; at 20 µM; hits give high values.
Chain of Mannose-6-phosphate isomerase (Homo sapiens) (P34949 whole entry, looked up): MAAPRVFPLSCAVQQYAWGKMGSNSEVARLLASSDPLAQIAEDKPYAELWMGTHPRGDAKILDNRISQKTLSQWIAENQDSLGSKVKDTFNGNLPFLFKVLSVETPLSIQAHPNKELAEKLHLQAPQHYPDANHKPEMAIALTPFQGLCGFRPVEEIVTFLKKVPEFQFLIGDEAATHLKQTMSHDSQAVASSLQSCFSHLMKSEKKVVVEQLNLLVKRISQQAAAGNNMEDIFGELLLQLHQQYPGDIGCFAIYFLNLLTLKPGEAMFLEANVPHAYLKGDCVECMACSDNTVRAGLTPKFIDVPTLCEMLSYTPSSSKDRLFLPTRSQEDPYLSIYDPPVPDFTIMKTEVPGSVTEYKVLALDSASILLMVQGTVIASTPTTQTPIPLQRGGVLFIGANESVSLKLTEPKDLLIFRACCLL
As a reminder, the inhibition is the drop in the measured response relative to a control, in per cent. Take `Cc1cc(N2CCCC2)ccc1C=C(C#N)C#N`: the inhibition is 7.1%.

Take `CCOC(=O)c1c(NC(=O)c2c(N)n(CCCOC)c3nc4ccccc4nc23)sc2c1CCCC2`: the inhibition was 24.1%.

As to `Nc1ccncc1Cl`, the inhibition was -4.4%.

Consider `CNC(=O)Oc1cccc(-c2cn3cc(OC(=O)NC)ccc3n2)c1`, for which the inhibition is 54.4% (active).

In the case of `Oc1ccccc1/C=N/NP(=S)(c1ccccc1)c1ccccc1`, the inhibition was 10.4%.

For `CCC(C)NC(=O)c1c(N)n(CC2CCCO2)c2nc3ccccc3nc12` (stereo unspecified), the inhibition was 64.3% (active).

With `CCN1CCN(Cc2cc(Br)cc(OC)c2O)CC1`, the inhibition was 18%.

Regarding `CCN1CCN(c2cc(N3CCCC3)c([N+](=O)[O-])cc2F)CC1`, the inhibition is 25.4%.

`CCCCCn1c(N)c(C(=O)NCCN2CCOCC2)c2nc3ccccc3nc21`: the inhibition was 51.4% (active).

Take `CC(=O)c1ccc(OC(NC(=O)c2ccco2)C(Cl)(Cl)Cl)cc1` (stereo unspecified): the inhibition was 7.7%.

Take `COc1ccc(-c2cc(=NCCC(=O)O)c3cc(C)ccc3o2)cc1`: the inhibition was 3.9%.

Consider `Nc1c(C(=O)NCCCc2ccccc2)c2nc3ccccc3nc2n1Cc1cccs1`, for which the inhibition was 17.4%.

For the molecule `C[N+](C)(C)c1ccccc1`, the inhibition is 10.3%.

As to `O=C1C2CCN(CC2)C1Cc1ccc(OCc2ccccc2)cc1` (stereo unspecified), the inhibition was 1.5%.

As for `CC(C)Oc1cccc(C(=O)C2CCCN(Cc3ccon3)C2)c1` (stereo unspecified), the inhibition is 4%.

`O=[N+]([O-])c1ccc(N2CCOCC2)c2cccnc12`: the inhibition was 36.9%.

As to `COc1ccc(C(C)=O)cc1CC(C(=O)c1ccc(C)cc1)N(C)C` (stereo unspecified), the inhibition is 4.6%.

As for `c1cncc(C2CCCCN2Cc2ccc3c(c2)OCO3)c1` (stereo unspecified), the inhibition is 4.9%.

Turning to `COC(=O)c1c(N)n(Cc2ccc(OC)cc2)c2nc3ccccc3nc12`, the inhibition is 0.2%.

In the case of `Cc1cccc(NC(=O)N2CCCC2)c1`, the inhibition is -7.3%.

Turning to `CN1C[C@H](CNC(=O)OCc2ccccc2)C[C@@H]2c3cccc4c3c(cn4C)C[C@H]21`, the inhibition is 58.2% (active).

In the case of `O=C(c1cc(-c2ccccc2)on1)N1CCC2(CC1)OCCO2`, the inhibition was -0.7%.

As for `COc1cc2c(cc1OC)-c1c(OC)c(OC)cc3c1[C@H](C2)N(C)CC3`, the inhibition is -16.2%.

As for `COc1ccccc1NC1=NCCS1`, the inhibition was -1%.

Consider `CC1CCN(S(=O)(=O)c2ccc(NN=C(C#N)C#N)cc2)CC1`, for which the inhibition is -24.1%.

In the case of `N#Cc1cc2c(nc1SCC(=O)Nc1ccc(Cl)cc1)C1CCN2CC1`, the inhibition was -2.2%.

Turning to `O=C(N/N=C/c1c(O)n(CCc2ccc(F)cc2)c(=O)[nH]c1=O)c1ccncc1`, the inhibition is 53% (active).

For the molecule `CC(=O)c1ccc2c(c1)C1C(Cl)C(Sc3ccccc3[N+](=O)[O-])CC1C(c1ccccc1[N+](=O)[O-])N2` (stereo unspecified), the inhibition is 63.2% (active).

With `Cc1nc2cc(-c3ccccc3)nn2c(C)c1CCC(=O)N1CCC2(CC1)OCCO2`, the inhibition was 12.2%.

In the case of `Cc1cc(OCc2nn[nH]n2)c2c3c(c(=O)oc2c1)CCCC3`, the inhibition is -9.2%.

With `CC(C)OCCCNC(=O)c1c(N)n(CC2CCCO2)c2nc3ccccc3nc12` (stereo unspecified), the inhibition is 22.1%.

`O=C(c1ccc2c(c1)ncn2-c1ccc(F)cc1F)N1CCC2(CC1)OCCO2`: the inhibition was -2.9%.

As for `Cc1cccc(C)c1NC(=O)c1cccn(Cc2ccc3c(c2)OC(F)(F)O3)c1=O`, the inhibition is 9.6%.

On to `CC(C)CCn1c(N)c(C(=O)NCc2cccs2)c2nc3ccccc3nc21`, for which the inhibition was 59.5% (active).

Regarding `CC(=NCCN1CCCCC1)c1c(O)n(-c2ccc(Cl)cc2)c(=O)[nH]c1=O`, the inhibition is 2.8%.

Take `COC(=O)CC1=C(C(=O)OC)C2(C(=O)Nc3c(C)cccc32)C(C#N)=C(N)O1` (stereo unspecified): the inhibition was 4.4%.

As for `COc1ccc(OC)c(N2C(=O)NC(=O)/C(=C\c3ccc([N+](=O)[O-])s3)C2=O)c1`, the inhibition was -46.8%.

As for `COc1cc(CN2CCCC(C(=O)c3sccc3C)C2)cc(Cl)c1O` (stereo unspecified), the inhibition was 14%.

As for `CC(C)C[C@H]1C(=O)N2CCCC2[C@]2(O)O[C@](NC(=O)[C@@H]3C=C4c5cccc6[nH]cc(c56)CC4N(C)C3)(C(C)C)C(=O)N12` (stereo partly specified), the inhibition is 48.1%.

Turning to `COc1ccc(P2(=O)Nc3ccccc3N2)cc1`, the inhibition was 52.2% (active).

For the molecule `Cc1ccccc1OP(N)(=O)Oc1ccccc1C`, the inhibition is 3%.

On to `CCN(CC)CCCN=C(C)c1c(O)n(C2CCCCC2)c(=O)[nH]c1=O`, for which the inhibition is -9.1%.

On to `CNc1cc(N2CCN(C)CC2)ccc1[N+](=O)[O-]`, for which the inhibition is 28.3%.

`CN1C(=O)C(Cc2cccc3ccccc23)C(=O)N(C)C1=O`: the inhibition was -9.1%.

Regarding `CN1CCN(c2ccc([N+](=O)[O-])c3cccnc23)CC1`, the inhibition is 63.5% (active).

Turning to `CCCC1=C(C(=O)OCC)C2(C(=O)Nc3ccc(C)cc32)C(C#N)=C(N)O1` (stereo unspecified), the inhibition is 8.5%.

Turning to `CCc1cccc(C)c1NC(=S)N1CC2CC(C1)c1cccc(=O)n1C2` (stereo unspecified), the inhibition is -3.9%.

In the case of `COC(=O)CNC(=O)c1cn(CCC#N)nc1-c1ccc(F)cc1`, the inhibition is -0.2%.

For the molecule `CCN(CC)c1ccc(N=Cc2c(O)n(-c3ccc(Cl)cc3)c(=O)[nH]c2=O)cc1`, the inhibition is 39.5%.

Regarding `CC1CN(c2ccc([N+](=O)[O-])cc2Cl)CCN1` (stereo unspecified), the inhibition is 49.1%.

Consider `CC(=O)OC1(c2ccccc2)CCN(C)C(C)C1C` (stereo unspecified), for which the inhibition was -7.2%.

On to `CCN1CCN(Cc2cc(OC)c(OC)cc2[N+](=O)[O-])CC1`, for which the inhibition was 59.2% (active).

`CC(C)CCNC(=O)c1c(N)n(CC2CCCO2)c2nc3ccccc3nc12` (stereo unspecified): the inhibition was 23.9%.

Take `CCCCNC(=O)c1c(N)n(CCCOC)c2nc3ccccc3nc12`: the inhibition was 40.9%.

Turning to `CC(C)CCOC(=O)c1c(N)n(CC2CCCO2)c2nc3ccccc3nc12` (stereo unspecified), the inhibition was 5.9%.

In the case of `COc1ccc(N2C(=O)NC(=O)/C(=C\c3ccc([N+](=O)[O-])s3)C2=O)cc1`, the inhibition is -53.3%.

As to `COc1cc(/C=C2\C(=O)NC(=O)N(c3ccccc3)C2=O)cc(OC)c1O`, the inhibition is 13%.

On to `O=[N+]([O-])c1ccc(N2CCCC2)c2ncccc12`, for which the inhibition was 22.1%.

`Nc1c(C(=O)NC2CCCC2)c2nc3ccccc3nc2n1CC1CCCO1` (stereo unspecified): the inhibition is 62.2% (active).

As for `O=[N+]([O-])c1ccc(N2CCCCCC2)c2ncccc12`, the inhibition was 63.7% (active).

For `CC(C)N1CCN(c2ccc(O)cc2)CC1`, the inhibition is 65% (active).

With `O=C(NC1(C(F)(F)F)Oc2ccccc2O1)N1CCC2(CC1)OCCO2`, the inhibition is 3.8%.

For `COc1cccc(C2CC3C(=O)C=CC2N3Cc2ccccc2)c1` (stereo unspecified), the inhibition is 61.2% (active).

With `CN1C(=O)N(C)C(=O)C2(Sc3ccccc3C2=O)C1=O`, the inhibition is -1.5%.

Turning to `O=C1c2ccccc2C(=O)N1Cc1nc2ccccc2c(=O)n1-c1ccc(Br)cn1`, the inhibition was -1.8%.

Turning to `CC(C)OCCCNC(=O)c1c(N)n(Cc2cccs2)c2nc3ccccc3nc12`, the inhibition is 57.4% (active).

In the case of `CCC[N+]12CCC(CC1)C(=C(c1ccccc1)c1ccccc1)C2`, the inhibition is 5.9%.

Consider `O=C(CN1CC(c2ccccc2)CC1=O)Nc1cccc(F)c1` (stereo unspecified), for which the inhibition is 3.7%.

As to `CCN(CC)S(=O)(=O)c1ccc(N=Cc2c(O)n(-c3ccccc3)c(=O)[nH]c2=O)cc1`, the inhibition is -8.6%.

With `COc1cccc(NC(=O)CN2CC(c3ccccc3)CC2=O)c1` (stereo unspecified), the inhibition is -4.8%.

Consider `CC(C)OC(=O)c1c(N)n(CC2CCCO2)c2nc3ccccc3nc12` (stereo unspecified), for which the inhibition was 16.9%.

For the molecule `COc1ccc(N=Cc2c(O)n(Cc3cccs3)c(=O)[nH]c2=O)cc1`, the inhibition was 0.9%.

In the case of `Oc1ccc(/C=N/NP(=S)(c2ccccc2)c2ccccc2)cc1`, the inhibition is 8.7%.

Consider `COc1cc2c(cc1O)CC1c3c(cc(O)c(OC)c3-2)CCN1C` (stereo unspecified), for which the inhibition was 52.5% (active).

On to `O=[N+]([O-])c1ccc(N2CCNCC2)c2ncccc12`, for which the inhibition was 29%.

As for `COc1ccc(OC)c(N2Cc3ccccc3C2=N)c1`, the inhibition is -9.9%.

For `CC1CN(c2cc([N+](=O)[O-])ccc2Cl)CC(C)N1` (stereo unspecified), the inhibition was -1.6%.

On to `CCCNC(=O)c1c(N)n(Cc2ccc3c(c2)OCO3)c2nc3ccccc3nc12`, for which the inhibition is 27.5%.

For `COc1ccc(N2C(=O)NC(=O)/C(=C/c3ccc4c(c3)Cc3ccccc3-4)C2=O)cc1`, the inhibition is -32.8%.

`CNC(=O)Oc1cccc(-c2cn3cc(Cl)ccc3n2)c1`: the inhibition is 3%.

Regarding `O=C(NC(C(Cl)Cl)N1CCOCC1)c1ccccc1` (stereo unspecified), the inhibition was -6.2%.

Take `COc1cc(/C=C2\C(=O)NC(=O)N(c3ccc(C)cc3)C2=O)cc(OC)c1O`: the inhibition was 67.6% (active).

As for `CCC(=Nc1ccc(OC)cc1OC)c1c(O)[nH]c(=O)[nH]c1=O`, the inhibition is 30.1%.

With `CCCCCn1c(=O)c(C(=O)Nc2ccncc2)c(O)c2ccccc21`, the inhibition was -5.5%.

With `O=C(NC(=O)N1CCC2(CC1)OCCO2)c1ccc(Cl)cc1`, the inhibition was 11.1%.

Consider `CN(C)c1ccc(C=C(C#N)C#N)cc1`, for which the inhibition is -8.3%.

Consider `Cc1ccccc1-n1c(O)c(/C=N/N2CCOCC2)c(=O)[nH]c1=S`, for which the inhibition is 55.7% (active).

Regarding `COc1ccc(CCn2c(O)c(/C=N/NC(=O)c3ccncc3)c(=O)[nH]c2=O)cc1OC`, the inhibition was -12.8%.

Turning to `O=C(N/N=C/c1c(O)n(CCc2ccccc2)c(=O)[nH]c1=O)c1ccncc1`, the inhibition is -28.2%.

Turning to `O=C(NC1(C(F)(F)F)Oc2ccc(Cl)cc2O1)N1CCC2(CC1)OCCO2` (stereo unspecified), the inhibition was 70.3% (active).

`CCN(CC)c1ccc(N=Cc2c(O)n(-c3ccccc3C)c(=O)[nH]c2=O)cc1`: the inhibition was 19.9%.

For `OCC12COC3c4ccccc4C(OC1)N32` (stereo unspecified), the inhibition is 5.1%.

As for `COCCCn1c(N)c(C(=O)Nc2sc3c(c2C(=O)OC)CCCC3)c2nc3ccccc3nc21`, the inhibition was 24.1%.

With `CN(C)[C@@H]1C(=O)C(C(N)=O)=C(O)[C@@]2(O)C(=O)C3=C(O)c4c(O)cccc4[C@@](C)(O)[C@H]3[C@H](O)[C@@H]12`, the inhibition is 52.6% (active).

As to `O=c1[nH]c(=S)n(-c2ccccc2)c(O)c1/C=N/N1CCOCC1`, the inhibition is 3.4%.

As for `CN1CCN(c2ccc(N)cc2)CC1`, the inhibition was 11.3%.
